Compounds with a hit are over-represented: about 2.8% of the library has one in this group of screens.
POLI inh: inhibitors of human DNA polymerase iota; Pol iota fluorescent replication assay, 10 min; Potency, µM (titrated, usually from 115 µM), without a hit: top-dose activity, negative = inhibition, hits mostly inhibitors; actives 1% (n = 390,000); AID 588590; note: potency is the fitted concentration of half-maximal effect
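Pol iota at 10 nM preincubated 15 min with compounds at room temperature; reaction started with fluorescent substrate, 50 nM final. Fluorescence read kinetically at 0 and 10 min; buffer-only wells as negative control.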
WRN inhibitor: WRN helicase (human) inhibition; actives 0.46% (n = 360,000); Potency, µM (top dose mostly 114 µM), without a hit: at the top dose activity change, negative = inhibition, most hits filed as inhibitors; WRN helicase unwinding, fluorescent forked duplex, kinetic; Q14191; note: potency is the fitted concentration of half-maximal effect; % is set by controls: 0 for no effect and ±100 for the full control effect; nearly all actives have a fitted effect of over 55% in size
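Kinetic red-fluorescence monitoring (525/598 nm) tracks WRN helicase activity after 100 nM fluorophore-quencher forked duplex and 2 mM ATP are added to 20 nM enzyme pretreated 15 min at room temperature with compound.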
PI5P4Ka inh: inhibitors of human PI5P4K alpha. actives 1.2% (n = 330,000). max response, %. PI5P4Kalpha enzyme, ADP-Glo luminescence, 60 min; hits give low values. P48426; active = max response of -50% or lower; inconclusive = between -30% and -50%; inactive = -30% or higher; note: value at the top dose of about 77 µM; % is set by controls: 0 for no effect and ±100 for the full control effect
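PI5P4Kalpha ADP-Glo assay; 5 microM ATP final; 60 min RT reaction; HEPES pH 7.4/EGTA/CHAPS, 5% DMSO; controls lacking substrate or enzyme; luminescent end-point.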
POLK inh: DNA polymerase kappa (human) inhibition | Q9UBT6 | purified Pol kappa, fluorescent DNA synthesis assay, 10 min | Potency, µM (doses to about 107 µM), for the others: at the highest dose activity, negative = inhibition, usual class: inhibitors | actives 0.53% (n = 400,000); note: potency is the fitted concentration of half-maximal effect; % is set by controls: 0 for no effect and ±100 for the full control effect
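Kinetic fluorescence readout at 0 and 10 min followed reaction start with substrate at 50 nM final. Beforehand, enzyme (10 nM Pol kappa) stood 15 min with compound at room temperature; buffer-only wells were negative controls.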
POLB inh: inhibitors of human DNA polymerase beta; Pol beta primer extension/strand displacement, fluorescence kinetic; Potency, µM (highest dose often 114 µM), for inactives: at the top dose activity change, negative = inhibition, most hits filed as inhibitors; actives 1.3% (n = 340,000); AID 485314; note: potency is the fitted concentration of half-maximal effect; % is set by controls: 0 for no effect and ±100 for the full control effect
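Kinetic readout of DNA synthesis with strand displacement by Pol beta. Compound and 10 nM enzyme sit 15 min at room temperature; 50 nM substrate starts the reaction, read immediately and at 10 min.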
POLH inh: inhibitors of human DNA polymerase eta | actives 1.2% (n = 390,000) | Q9Y253 | recombinant Pol eta, fluorescent DNA replication assay | Potency, µM (series often up to 114 µM), for inactives: top-dose activity change, negative = inhibition, usual class: inhibitors; note: potency is the fitted concentration of half-maximal effect; % is set by controls: 0 for no effect and ±100 for the full control effect
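Pol eta at 10 nM preincubated with compounds 15 min at room temperature; reaction started with fluorescent substrate (50 nM final) and read kinetically at 0 and 10 min.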
Numbers without * were called inactive; ? = inconclusive; · = not tested or not shown; ! = not confirmed by another sample; [ ] = remark or other dose. Unless noted, calls come from the whole dose curve; as a rule, active = well fitted curve in the direction sought with a large enough effect; inconclusive = small, poorly fitted or top-dose-only effect, or another doubt; inactive = no such curve, though single readings can be large; an effect the other way counts as inactive or inconclusive.

SMILES	POLI inh	WRN inhibitor	PI5P4Ka inh	POLK inh	POLB inh	POLH inh
CCOc1cc(/C=C2\NC(=O)NC2=O)cc([N+](=O)[O-])c1O	55%	-9%	-59*	-22%	5%	-14%
Cc1ccsc1C=Nc1ccc(O)cc1	13µM*	35µM*	-51*	89µM*	?	14µM*
COc1ccc2c(c1)Cc1sc(NC(=O)c3ccccc3C)nc1-2	3.5µM*	·	·	-10%	12%	·
c1ccc2nccnc2c1	-20%	·	·	-2%	·	·
CCc1nc2ccc(C(=O)NCc3ccc4c(c3)OCO4)cn2c1N(C)Cc1cccs1	·	-15%	0	·	·	·
CC(=O)c1c(C)nc(-c2ccc(Cl)cc2)nc1N=CN(C)C	-1%	6%	1	-16%	35µM*	-15%
O=C(C1CCCCC1)N1CCCc2ccccc21	14%	3%	3	-4%	89µM*	-19%
O=C1CC(=O)N(CCNc2ncc(C(F)(F)F)cc2Cl)C(=O)N1	25µM*	-1%[57.1 µM]	0	?	56µM*	-13%
COc1cccc(/C=C/C(=O)OCC(=O)Nc2ccc(Cl)c(S(=O)(=O)N(C)C)c2)c1	10%	-5%	-2	-3%	1%	-26%
COc1ccc(OC)c(NC(=O)CCNS(=O)(=O)c2ccc3[nH]c(=O)oc3c2)c1	-1%	3%[11.6 µM]	-3	-33%	3%	?
CCOc1ccc(NC(=O)CCS(=O)(=O)c2ccc(Br)s2)cc1	8%	·	·	-28%	28µM*	?
O=[N+]([O-])c1ccc(Cl)c(S(=O)(=O)Nc2ccc3cn[nH]c3c2)c1	29%	4%	0	-4%	·	-9%
O=C(c1ccco1)[C@@H]1[C@@H]2C(=O)N(c3ccccc3)C(=O)[C@@H]2C2c3ccccc3C=CN21 (stereo partly specified)	13µM*	-14%	·	-13%	36%	?
c1cc(C2CCCCC2)ccc1Oc1nc(N2CCOCC2)nc(N2CCOCC2)n1	3%	-2%	-1	-7%	23%	5%
CC(=O)c1ccc(NC(=O)c2ccc([N+](=O)[O-])o2)cc1	?	7%	1	-4%	-12%	10%
COc1cccc(CCn2c(N)cc(=O)[nH]c2=S)c1OC	39%	·	·	5%	·	·
C(=NN=C(NN=Cc1cccs1)NN=Cc1cccs1)c1cccs1	79µM*	-4%	1	-3%	·	-6%
O=C(/C=C/c1ccco1)NCCc1ccccc1	27%	-4%	-18	-18%	13%	9%
COc1ccc(/C=N/N2C(=O)CSC2=S)cc1Br	?	-18%	-78*	-16%	·	?
N=C1SC(c2ccccc2)C(=O)N1c1ncc(Cc2ccccc2)s1 (stereo unspecified)	2%	?	-56*	-42%	50µM*	0%
Cc1cc(-c2csc(N)n2)c(C)n1Cc1ccco1	?	-10%	?	10µM*	-1%	1%
C=CCNC(=O)NC(=O)COC(=O)/C=C/c1cccc([N+](=O)[O-])c1	124%	-2%	-83*	0%	-24%	-10%
N#CC1=C(N)SC(N)=C(C#N)C1c1ccnc2ccccc12	29%	?	-74*	-13%	19%	?
CNc1ncnc2ccc(-c3ccccc3C#N)cc12	·	·	·	3%[60.1 µM]	·	·
COc1cc(/C=C(/C#N)C(=O)Nc2ccccc2)ccc1OCc1ccc(C(=O)O)cc1	0%	-14%[11.6 µM]	1	-4%	-4%	79µM*
SMILES	POLI inh	WRN inhibitor	PI5P4Ka inh	POLK inh	POLB inh	POLH inh
O=C(COc1ccccc1C(=O)Nc1cccc(F)c1)Nc1ccc(Br)cc1	-10%	·	·	0%	·	·
CCc1ccccc1Nc1nn2c(=O)c3ccc(C(=O)NCc4ccc(C)cc4)cc3nc2s1	10%	·	·	-1%	-2%	-13%
O=C1C2C3C=CC(C3)C2S(=O)(=O)C2C3C=CC(C3)C12 (stereo unspecified)	·	-1%	-10	·	·	6%
CC1C2(C)OC(=N)C(C#N)(C(C)O2)C1(C#N)C#N (stereo unspecified)	?	79µM*	-3	3%	-16%	-7%
Oc1c(CN2CCCCC2)cc(COCc2ccccc2)c2cccnc12	96%	6%	-2	-16%	5%	-12%
Cc1ccc(C(=O)CCC(=O)OCC(=O)NNC(=O)c2ccccc2Cl)cc1	21%	4%	-1	8%	·	-17%
O=C(Cc1ccc2c(c1)OCCO2)c1c(O)cc(O)cc1O	?	-15%	·	-2%	16%	7%
COc1cc([C@@H]2Oc3cc(C4Oc5cc(O)cc(O)c5C(=O)[C@H]4O)ccc3O[C@H]2CO)ccc1O (stereo partly specified)	?	-11%	-52*	-39%	·	?
COc1cccc(C2Nc3c(F)cc(Br)cc3C3C=CCC32)c1OC (stereo unspecified)	4%	-6%	-3	-6%	-15%	-7%
COc1ccccc1NC(=O)CCNS(=O)(=O)c1ccc2[nH]c(=O)oc2c1	?	-14%	-12	?	-10%	25µM*
CCn1cc2nc(SCC(=O)Nc3ccc(C)cc3C)n(Cc3ccc(C)cc3)c(=O)c2n1	21%	·	·	-32%	10µM*	79µM*
COc1ccc2[nH]c(C(=O)N/N=C/c3ccc(OC)c(O)c3)cc2c1	31%	-15%	-1	?	28µM*	?
Cc1ccc(OCC(=O)N2CCCC(CO)(CCOc3ccccc3)C2)cc1 (stereo unspecified)	19%	-34%	-7	-15%	0%	-3%
COc1ccc(/C=N/Nc2nncn2N)cc1Br	8.9µM*	-11%	-4	-1%	-4%	-26%
COc1cc(CN2C[C@@H](CO)O[C@@H](n3cnc4c(Nc5ccccc5)ncnc43)C2)cc(OC)c1OC	·	2%	-8	·	·	·
O=C(C1COc2ccccc2O1)N1CCN(S(=O)(=O)c2cc(F)ccc2F)CC1 (stereo unspecified)	3%	2%	-2	-8%	·	1%

Screens deposited in PubChem by National Center for Advancing Translational Sciences (NCATS).
